Measured values reported in PubChem BioAssay AID651703 (Broad Institute, 2012).
About 970 (81%) of roughly 1,200 compounds were called active. How the calls were made is not given here. So high a share suggests a set chosen from earlier hits. Only a sample is shown. Measured potencies and affinities stand elsewhere.

target: Transforming acidic coiled-coil-containing protein 3 (Homo sapiens) (UniProt Q9Y6A5); assay: ARNT/TACC3 interaction disruptors, potency, confirmation, biochemical, AlphaScreen, cherry-picked samples (AID 651703); conditions: AlphaScreen His-ARNT PAS-B / GST-TACC3 binding, luminescence; series mostly up to 68 µM; activity change, negative = inhibition: at the top concentration;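 further: TACC3 partner is the GST-tagged E629A mutant dimer; hits lower the signal meaning they disrupt ARNT binding to TACC3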

Activity change, negative = inhibition, inactive:
O=C(N[C@H]1CC[C@@H](CCn2cc(-c3ccccc3)nn2)O[C@@H]1CO)c1cnccn1 -5.38%, O=C(C[C@@H]1CC[C@@H](NC(=O)c2ccccc2)[C@H](CO)O1)Nc1ccc(-c2ccccc2)cc1 -7.97%, O=C(C[C@H]1CC[C@@H](NC(=O)c2ccccc2)[C@H](CO)O1)Nc1ccc(-c2ccccc2)cc1 -7.06%, CN1CCC(n2[nH]c(-c3ccccc3)c(Cc3ccccc3)c2=O)CC1 -10.5%, COc1ccc(-c2cnc3c(c2)C(=O)N([C@H](C)CO)C[C@@H](C)[C@H](CN(C)Cc2cccnc2)O3)cc1 -5.95%, C[C@@H]1CN([C@@H](C)CO)C(=O)c2cc(NC(=O)CCN3CCOCC3)ccc2O[C@@H]1CN(C)Cc1ccncc1 -3.85%, CC(C)NC(=O)Nc1ccc2c(c1)CC(=O)N([C@H](C)CO)C[C@H](C)[C@H](CN(C)S(=O)(=O)c1cccs1)O2 -14.9%, COc1ccc(CN(C)C[C@@H]2Oc3ccc(NC(=O)Cn4cnnn4)cc3C(=O)N([C@@H](C)CO)C[C@H]2C)cc1 -9.62%, CC(C)NC(=O)N(C)C[C@H]1Oc2ccc(N(C)C)cc2CC(=O)N([C@@H](C)CO)C[C@@H]1C 0.668%, C[C@H](CO)N1C[C@H](C)[C@H](CN(C)C(=O)NC2CCCCC2)Oc2ccc(NS(=O)(=O)c3cccs3)cc2CC1=O -6.44%, C[C@H]1CN([C@@H](C)CO)C(=O)c2cc(C#Cc3ccccn3)cnc2O[C@@H]1CN(C)Cc1ccccc1 -12.5%, Cc1cc(C)n2nc(-c3cccc(Br)c3)cc2n1 0.525%, N/C(=N\NS(=O)(=O)c1ccccc1Cl)c1ccccn1 -23%, S=c1[nH]nc(-c2cc3c(s2)-c2ccccc2CC3)o1 -31.4%, COc1cc2c(cc1OC)-c1cc(Nc3cccc(C)c3)nc(=O)n1CC2 5.52%, O=C(COC(=O)c1ccc([N+](=O)[O-])o1)NCc1ccccc1 -21.1%, NS(=O)(=O)c1ccc(CCNC(=O)COC(=O)c2ccc([N+](=O)[O-])o2)cc1 -30.5%, O=C(NCCc1ccccc1)c1ccc(=O)[nH]c1 -5.64%, NC(=O)CC(NC(=O)c1ccccc1)c1ccc(NCc2ccccn2)c([N+](=O)[O-])c1 (stereo not drawn) -13.6%, COc1cc(/C=N/NC(=O)CSc2n[nH]c(=O)[nH]c2=O)cc(OC)c1O -11%, O=C(c1cc(-c2ccccc2)on1)N1CCC(N2CCOCC2)CC1 -4.7%, O=C(c1cc(-c2ccccc2)on1)N1CCC(CO)CC1 -1.3%, Cc1[nH]c(=O)[nH]c(=O)c1/C=N/NC(=O)[C@H](C)NC(=O)OC(C)(C)C -1.1%, COc1ccc(-c2nnc(SCC(=O)NC3CC3)o2)cc1 -3.22%, COC(=O)C[C@@H]1CC[C@@H](NS(=O)(=O)c2ccc(OC)cc2)[C@H](CO)O1 -0.059%, Cc1[nH]cnc1CN1CCc2c(c3ccccc3n2C)C1=O -21.6%, COc1ccc(C(=O)Nc2nc3ccccc3[nH]2)cc1S(=O)(=O)N1CCOCC1 -27.7%, O=C(NCCCN1CCOCC1)c1cc(-c2ccccc2)on1 6.12%, CCOc1cc2nc(-c3ccc(OC)c(OC)c3)nc(NCCCN3CCOCC3)c2cc1OC -5.91% [at 35 µM], O=C(NCCN1CCOCC1)c1cc(-c2ccccc2)on1 -3.9%, C#CCOCCOCCOCCNc1nc(N2CCN(C(=O)Cn3cc(CCCCN)nn3)CC2)nc(N2CCN(C(=O)[C@H](CCCCN)n3cc(CCCC)nn3)CC2)n1 -8.06%, C#CCOCCOCCOCCNc1nc(N2CCN(C(=O)C([C@@H](C)O)n3cc([C@@H](N)CCCCN)nn3)CC2)nc(N2CCN(C(=O)C([C@@H](C)O)n3cc([C@@H](N)CCCCN)nn3)CC2)n1 (stereo partly drawn) -11%, C#CCOCCOCCOCCNc1nc(N2CCN(C(=O)[C@H](CCCCN)n3cc([C@@H](N)CC(N)=O)nn3)CC2)nc(N2CCN(C(=O)[C@H](CCCCN)n3cc([C@@H](N)CC(N)=O)nn3)CC2)n1 -22%, C#CCOCCOCCOCCNc1nc(N2CCN(C(=O)[C@H](CCC(=O)O)n3cc([C@@H](N)CCCCN)nn3)CC2)nc(N2CCN(C(=O)[C@H](CCCCN)n3cc([C@@H](N)CC(N)=O)nn3)CC2)n1 -14.6%, CCOc1cc(C(=O)NC2CC(C)(C)NC(C)(C)C2)cc(OCC)c1OCC -3.7%, c1ccc(CN2CCN(CCCNc3ccc4nnc(-c5ccccc5)n4n3)CC2)cc1 -28.4%, Oc1cccc(CN2CCOCC2)c1O -3.34%, COc1ccc(C(=O)NNC(=O)Cc2coc3cc(OC)ccc23)cc1 -12.1%, CCN(/N=C/c1ccccc1)c1cc(=O)n(C)c(=O)[nH]1 -29.9%, O=C(Nc1ccccc1)N1CCCCN2[C@H](C1)[C@H](c1ccc(C#CC3CC3)cc1)[C@@H]2CO -25.8%, CC(C)(C)c1cc(C(=O)NCCCn2ccnc2)cc(C(C)(C)C)c1 -17.3%, O=C(NCCCn1ccnc1)c1cc(-c2ccccc2)on1 -3.75%, COc1ccc(-c2cnc3c(c2)C(=O)N([C@H](C)CO)C[C@H](C)[C@H](CN(C)Cc2cccnc2)O3)cc1 -2.08%, O=C(O)C1C2C=CC(C2)C1C(=O)NCCCn1ccnc1 (stereo not drawn) -5.06%, CN(c1ccc(C(=O)N2CCc3ccccc3C2)cc1)S(C)(=O)=O -30.6%, O=C(C1CC1)N1CCc2cc(Br)cc(S(=O)(=O)NCc3ccccn3)c21 -4.26%, CO[C@H]1CN(C)C(=O)c2cc(NS(=O)(=O)CC(F)(F)F)ccc2OC[C@H](C)N(Cc2cccnc2)C[C@@H]1C -3.73%, O=C(Nc1ccc(Br)cn1)c1cccc(C(=O)Nc2ccc(Br)cn2)c1 -24.4%, O=C(NC1Cc2ccccc2C1)c1cc(-c2ccccc2)on1 -0.19%, c1c[nH]c(CN2CCN(Cc3ncc[nH]3)CC2)n1 -24%, CC1(C)CC(=O)C=C(Nc2ccccc2N)C1 13.5%, O=c1[nH]cnc2c1C(c1ccccc1[N+](=O)[O-])c1c(nc[nH]c1=O)O2 -10.3%, O=C(NCCCCO)c1cc(-c2ccccc2)on1 -1.85%, O=C1CN(C(=O)COC(=O)c2ccc([N+](=O)[O-])o2)c2ccccc2N1 -18.7%, O=C(O)c1c[nH]c2c([N+](=O)[O-])cccc2c1=O -5.07%, O=C(N/N=C/c1c(Cl)nc2ccccn2c1=O)c1cccnc1 -20.1%, C[C@H](CO)N1C[C@H](C)[C@@H](CN(C)C(=O)Nc2ccc(C(F)(F)F)cc2)Oc2ncc(C3=CCCC3)cc2C1=O -28.6%, O=C(Nc1cnc2ccccc2c1)c1cc(-c2ccccc2)on1 -3.86%, CCOC(=O)N1CCN(C(=O)CSc2ccc3nnc(-c4ccccn4)n3n2)CC1 -23.3%, O=C(Nc1cccc(F)c1)c1cccnc1NCCc1ccccc1 -12.3%, Cc1ccc(C2=CSC3=NS(=O)(=O)CCN23)cc1 -17.9%, O=C(Nc1ccc2nc(-c3ccccn3)[nH]c2c1)C1CCCCC1 -26.6%, O=C(NN=C1CCCC1)c1ccc(O)cc1O -19%
